# According to PubChem BioAssay (EPA / NIEHS):
# Active and inactive are the calls of the source. How the source made its calls: active means hit-call score of the fitted dose curve at least 0.9, where 1 is the maximum; inactive means score below 0.9.
# Assays:
# [1] = BSK_CASM3C_SRB: Viability Assessment in the BioMAP Diversity Plus: CASM3C Assay (AID 2283050); settings: primary human coronary artery smooth muscle cells
# [2] = read-out: Thrombomodulin, THBD (gene 7056); experiment: BSK_CASM3C_Thrombomodulin: BioMAP Diversity Plus: CASM3C Assay for Thrombomodulin Biomarker Activity (AID 2283051); settings: primary human coronary artery smooth muscle cells; actives raise or lower the signal;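 further: thrombomodulin protein level measured by ELISA 24 h after dosing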
# [3] = read-out: Tissue Factor, F3 (gene 2152); experiment: BSK_CASM3C_TissueFactor: BioMAP Diversity Plus: CASM3C Assay for Tissue Factor Biomarker Activity (AID 2283052); settings: primary human coronary artery smooth muscle cells; actives raise or lower the signal;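 further: cell surface tissue factor protein level read by ELISA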
# [4] = read-out: Interferon-gamma inducible Protein 10 (IP10), CXCL10 (gene 3627); experiment: BSK_hDFCGF_IP10: BioMAP Diversity Plus: hDFCGF Assay for Interferon-gamma inducible Protein 10 (IP10) Biomarker Activity (AID 2283053); settings: primary human foreskin fibroblasts; actives raise or lower the signal
# How it was run: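 Chemical-treated human skin fibroblasts (primary) were sampled at 24 h for IP-10 by ELISA. Both increases and decreases relative to DMSO were scored.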
# [5] = read-out: Urokinase-type plasminogen activator receptor (uPAR), PLAUR (gene 5329); experiment: BSK_CASM3C_uPAR: BioMAP Diversity Plus: CASM3C Assay for Urokinase-type plasminogen activator receptor (uPAR) Biomarker Activity (AID 2283054); settings: primary human coronary artery smooth muscle cells; actives raise or lower the signal;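 further: cell-surface uPAR protein level quantified by ELISA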
# [6] = read-out: Vascular cell adhesion molecule 1 (VCAM1), VCAM1 (gene 7412); experiment: BSK_CASM3C_VCAM1: BioMAP Diversity Plus: CASM3C Assay for Vascular cell adhesion molecule 1 (VCAM1) Biomarker Activity (AID 2283055); settings: primary human coronary artery smooth muscle cells; actives raise or lower the signal;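 further: VCAM-1 protein level quantified by ELISA on the cells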
# [7] = read-out: Collagen III, COL3A1 (gene 1281); experiment: BSK_hDFCGF_CollagenIII: BioMAP Diversity Plus: hDFCGF Assay for Collagen III Biomarker Activity (AID 2283056); settings: primary human foreskin fibroblasts; actives raise or lower the signal
# How it was run: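 Response relative to DMSO, fitted in both directions, reflects ELISA-measured collagen III in human primary skin fibroblasts 24 h after compound addition.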
# [8] = read-out: Epidermal growth factor receptor (EGFR), EGFR (gene 1956); experiment: BSK_hDFCGF_EGFR: BioMAP Diversity Plus: hDFCGF Assay for Epidermal growth factor receptor (EGFR) Biomarker Activity (AID 2283057); settings: primary human foreskin fibroblasts; actives raise or lower the signal
# How it was run: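 Cell-based multiplexed assay in primary human foreskin fibroblasts. EGFR is read by ELISA 24 h after treatment and compared with DMSO controls.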
# [9] = read-out: Interleukin-8 (IL8), CXCL8 (gene 3576); experiment: BSK_hDFCGF_IL8: BioMAP Diversity Plus: hDFCGF Assay for Interleukin-8 (IL8) Biomarker Activity (AID 2283058); settings: primary human foreskin fibroblasts; actives raise or lower the signal
# How it was run: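 Fibroblast monolayers (human foreskin, hDFCGF) received test chemical for 24 h before ELISA detection of IL-8; either increases or decreases relative to DMSO count as activity.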
# [10] = BSK_hDFCGF_Proliferation: Cell Proliferation Assessment in the BioMAP Diversity Plus: hDFCGF Assay (AID 2283059); settings: primary human foreskin fibroblasts;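 further: curves fitted for both rise and fall of signal versus DMSO baseline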
# How it was run: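 Total protein read at 560 nm after 0.1% SRB staining of TCA-fixed human skin fibroblasts, […]. Activity is fitted in both directions relative to DMSO as baseline.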
# [11] = BSK_hDFCGF_SRB: Viability Assessment in the BioMAP Diversity Plus: hDFCGF Assay (AID 2283061); settings: primary human foreskin fibroblasts;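 further: cells exposed to compound for 24 h before the read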
# How it was run: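 SRB-based viability read on primary human skin fibroblasts at 24 h: TCA fixation, 0.1% dye, 560 nm. Gain or loss of signal is fitted against the DMSO negative control.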
# [12] = read-out: TIMP metallopeptidase inhibitor 1 (TIMP1), TIMP1 (gene 7076); experiment: BSK_hDFCGF_TIMP1: BioMAP Diversity Plus: hDFCGF Assay for TIMP metallopeptidase inhibitor 1 (TIMP1) Biomarker Activity (AID 2283062); settings: primary human foreskin fibroblasts; actives raise or lower the signal
# How it was run: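 Bidirectional curve fitting against DMSO baseline yielded this endpoint, based on ELISA detection of TIMP-1 in primary human foreskin fibroblasts exposed to compound for 24 h.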
# [13] = read-out: Monokine induced gamma interferon (MIG), CXCL9 (gene 4283); experiment: BSK_hDFCGF_MIG: BioMAP Diversity Plus: hDFCGF Assay for Monokine induced gamma interferon (MIG) Biomarker Activity (AID 2283063); settings: primary human foreskin fibroblasts; actives raise or lower the signal
# How it was run: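 Endpoint derived by bidirectional fitting relative to DMSO; MIG quantified via ELISA in primary human foreskin fibroblasts harvested 24 h after dosing.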
# [14] = read-out: Matrix Metallopeptidase 1 (MMP1), MMP1 (gene 4312); experiment: BSK_hDFCGF_MMP1: BioMAP Diversity Plus: hDFCGF Assay for Matrix Metallopeptidase 1 (MMP1) Biomarker Activity (AID 2283064); settings: primary human foreskin fibroblasts; actives raise or lower the signal
# How it was run: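 MMP1 levels quantified by ELISA 24 h after dosing human dermal fibroblast cultures, with parallel SRB total-protein staining for overt cytotoxicity. Data fitted in both directions against DMSO baseline.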
# [15] = read-out: Vascular cell adhesion molecule 1 (VCAM1), VCAM1 (gene 7412); experiment: BSK_hDFCGF_VCAM1: BioMAP Diversity Plus: hDFCGF Assay for Vascular cell adhesion molecule 1 (VCAM1) Biomarker Activity (AID 2283065); settings: primary human foreskin fibroblasts; actives raise or lower the signal;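 on AC50: VCAM-1 protein level quantified by ELISA after 24 h chemical exposure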
# How it was run: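 Measured after 24 h chemical treatment of primary human skin fibroblasts, VCAM-1 was detected by ELISA and concentration-response analysed in both directions versus DMSO vehicle.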
# [16] = read-out: Plasminogen activator inhibitor-1 (PAI1), SERPINE1 (gene 5054); experiment: BSK_hDFCGF_PAI1: BioMAP Diversity Plus: hDFCGF Assay for Plasminogen activator inhibitor-1 (PAI1) Biomarker Activity (AID 2283066); settings: primary human foreskin fibroblasts; actives raise or lower the signal
# How it was run: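 Human skin fibroblast cultures receive chemical for 24 h before PAI-1 is measured by ELISA; signal changes are fitted bidirectionally against DMSO-treated wells.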
# [17] = read-out: Intercellular Adhesion Molecule 1 (ICAM1), ICAM1 (gene 3383); experiment: BSK_KF3CT_ICAM1: BioMAP Diversity Plus: KF3CT Assay for Intercellular Adhesion Molecule 1 (ICAM1) Biomarker Activity (AID 2283067); settings: primary human keratinocytes with fibroblasts; actives raise or lower the signal
# How it was run: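 Bidirectional curve fitting against a DMSO baseline was applied to ICAM-1 ELISA signal from primary human skin co-cultures harvested 24 h after treatment, with SRB staining of parallel wells for overt cytotoxicity.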
# [18] = read-out: Interferon-gamma inducible Protein 10 (IP10), CXCL10 (gene 3627); experiment: BSK_KF3CT_IP10: BioMAP Diversity Plus: KF3CT Assay for Interferon-gamma inducible Protein 10 (IP10) Biomarker Activity (AID 2283068); settings: primary human keratinocytes with fibroblasts; actives raise or lower the signal
# How it was run: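 Human keratinocyte plus foreskin fibroblast primary co-culture exposed to test chemical for 24 h; IP-10 measured by ELISA. Concentration-response fitted bidirectionally against DMSO control as baseline.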
# [19] = BSK_KF3CT_SRB: Viability Assessment in the BioMAP Diversity Plus: KF3CT Assay (AID 2283069); settings: primary human keratinocytes with fibroblasts;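 further: total protein by sulforhodamine B staining as a cytotoxicity measure; fitted for both signal gain and loss against DMSO baseline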
# How it was run: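 Cytotoxicity was gauged by SRB staining (0.1% SRB, 10% TCA fixation, 560 nm) of parallel cultures at 24 h. The cells were primary human skin keratinocytes co-cultured with fibroblasts, and activity was fitted in both directions against DMSO.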
# [20] = read-out: Macrophage colony-stimulating factor (MCSF), CSF1 (gene 1435); experiment: BSK_hDFCGF_MCSF: BioMAP Diversity Plus: hDFCGF Assay for Macrophage colony-stimulating factor (MCSF) Biomarker Activity (AID 2283060); settings: primary human foreskin fibroblasts; actives raise or lower the signal
# How it was run: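 fibroblasts (human foreskin, primary), 24 h post-dose; M-CSF by ELISA; bidirectional fit, DMSO = baseline.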
structure (smiles),measurement,setting,value
C[C@]12CCC(=O)C=C1CC[C@@H]1[C@@H]2CC[C@@]2(C)[C@H]1CC[C@]2(C)O,outcome,[1],inactive
same,outcome,[2],inactive
same,outcome,[3],inactive
same,outcome,[4],inactive
same,outcome,[5],inactive
same,outcome,[6],inactive
same,outcome,[7],inactive
same,outcome,[8],inactive
same,outcome,[9],inactive
same,outcome,[10],inactive
same,outcome,[11],inactive
same,outcome,[12],inactive
same,outcome,[13],inactive
same,outcome,[14],inactive
same,outcome,[15],inactive
same,outcome,[16],inactive
same,outcome,[17],inactive
same,outcome,[18],inactive
same,outcome,[19],inactive
Cc1ccccc1[N+](=O)[O-],outcome,[1],inactive
same,outcome,[2],inactive
same,outcome,[3],inactive
same,outcome,[4],inactive
same,outcome,[5],inactive
same,outcome,[6],inactive
same,outcome,[7],inactive
same,outcome,[8],inactive
same,outcome,[9],inactive
same,outcome,[10],inactive
same,outcome,[20],inactive
same,outcome,[11],inactive
same,outcome,[12],inactive
same,outcome,[13],inactive
same,outcome,[14],inactive
same,outcome,[15],inactive
same,outcome,[16],inactive
same,outcome,[17],inactive
same,outcome,[18],inactive
same,outcome,[19],inactive
CCOCCOC(C)=O,outcome,[1],inactive
same,outcome,[2],inactive
same,outcome,[3],inactive
same,outcome,[4],inactive
same,outcome,[5],inactive
same,outcome,[6],inactive
same,outcome,[7],inactive
same,outcome,[8],inactive
same,outcome,[9],inactive
same,outcome,[10],inactive
same,outcome,[20],inactive
same,outcome,[11],inactive
same,outcome,[12],inactive
same,outcome,[13],inactive
same,outcome,[14],inactive
same,outcome,[15],inactive
same,outcome,[16],inactive
same,outcome,[17],inactive
same,outcome,[18],inactive
same,outcome,[19],inactive
CCOC(=O)C(O)(c1ccc(Cl)cc1)c1ccc(Cl)cc1,AC50,[1],29.5 µM (active)
same,AC50,[2],15 µM (active)
same,outcome,[3],inactive
same,AC50,[4],28.5 µM (active)
same,outcome,[5],inactive
same,AC50,[6],20 µM (active)
same,AC50,[7],30.2 µM (active)
same,outcome,[8],inactive
same,outcome,[9],inactive
same,AC50,[10],30.9 µM (active)
same,AC50,[20],20 µM (active)
same,outcome,[11],inactive
same,outcome,[12],inactive
same,AC50,[13],14.3 µM (active)
same,outcome,[14],inactive
same,AC50,[15],26.9 µM (active)
same,AC50,[16],13.2 µM (active)
same,outcome,[17],inactive
same,outcome,[18],inactive
same,outcome,[19],inactive
ClC(Cl)=C(c1ccc(Cl)cc1)c1ccc(Cl)cc1,outcome,[1],inactive
same,AC50,[2],20 µM (active)
same,outcome,[3],inactive
same,AC50,[4],26.4 µM (active)
same,outcome,[5],inactive
same,outcome,[6],inactive
same,AC50,[7],24.5 µM (active)
same,outcome,[8],inactive
same,AC50,[9],30 µM (active)
same,AC50,[10],5.36 µM (active)
same,AC50,[20],20 µM (active)
same,AC50,[11],18.2 µM (active)
same,AC50,[12],30 µM (active)
same,AC50,[13],27.8 µM (active)
same,AC50,[14],31.6 µM (active)
same,AC50,[15],14.1 µM (active)
same,AC50,[16],16.6 µM (active)
same,AC50,[17],20 µM (active)
same,AC50,[18],30.2 µM (active)
same,AC50,[19],27.9 µM (active)
c1cc2ccc3cccc4ccc(c1)c2c34,outcome,[1],inactive
same,outcome,[2],inactive
same,outcome,[3],inactive
same,outcome,[4],inactive
same,outcome,[5],inactive
same,outcome,[6],inactive
same,outcome,[7],inactive
same,outcome,[8],inactive
same,outcome,[9],inactive
same,AC50,[10],15 µM (active)
same,outcome,[20],inactive
same,outcome,[11],inactive
same,outcome,[12],inactive
same,outcome,[13],inactive
same,outcome,[14],inactive
same,outcome,[15],inactive
same,outcome,[16],inactive
same,outcome,[17],inactive
same,outcome,[18],inactive
same,outcome,[19],inactive
